HBB splicing – alters splicing of the hemoglobin beta chain. HBB splicing reporter cell assay, activation; EGFP reporter with mutant IVS2-654 intron; response scale: normalised to 500 nM splice-correcting PNA. 0.06% of 65,000 active. Potency, µM (highest dose often 46.1 µM), for the others: top-dose activation, hits mostly activators; note: potency is the fitted concentration of half-maximal effect; 0% is about no effect
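Compounds were applied for 2 days to HeLa EGFP-654 cells, 500/well in Optimem with 2% FCS. The reporter's EGFP is disrupted by mis-splicing of beta-globin intron IVS2-654. Readout: summed well GFP fluorescence from 488 nm laser scanning; reference was 500 nM antisense […] 654 PNA.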
Ub-GFP proteasome – proteasome inhibitors stabilizing ubiquitin-GFP reporter; Ubiquitin-GFP reporter cells, proteasome inhibition, GFP fluorescence; response scale: untreated = 0%, 10 µM MG-132 = 100%; Potency, µM (titrated, usually from 45.9 µM), for inactives: top-dose activation (GFP accumulation), usual class: activators; 67,000 tested, under 10 active; active = well fitted activation curve with a large enough effect, not every such curve was filed as active; inconclusive = small, poorly fitted or top-dose-only effect, or another doubt; inactive = no such curve, though single readings can be large or run the other way; note: potency is the fitted concentration of half-maximal effect
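Proteasome blockade was scored as a rise in GFP-expressing U2OS cells carrying a ubiquitin(G76V)-GFP construct, imaged after 4 hr compound treatment at 37 °C across a 46 uM–2.9 nM series.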
Bst PK mod – alters activity of Bacillus stearothermophilus pyruvate kinase; AID 361; 1.2% of 51,000 active; purified pyruvate kinase, luminescence ATP production; ribose 5-phosphate activator present at AC10; Potency, µM; in the data active = potency below about 11 µM; inconclusive = mostly about 12 µM to 25 µM;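 the screen sought inhibitors and activators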;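 note: potency is the fitted concentration of half-maximal effect; scaled between full activation by ribose 5 phosphate and full inhibition by luteolin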
GBA activity – alters purified human glucocerebrosidase activity. P04062. purified enzyme, resorufin glucoside fluorescence (screen aimed at inhibitors), 20 min. Potency, µM. 1.1% of 48,000 active; in the data active = potency below about 15 µM; inconclusive = mostly about 16 µM to 33 µM;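 note: potency is the fitted concentration of half-maximal effect; the screen sought inhibitors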
Target sequence (P04062 whole entry, looked up): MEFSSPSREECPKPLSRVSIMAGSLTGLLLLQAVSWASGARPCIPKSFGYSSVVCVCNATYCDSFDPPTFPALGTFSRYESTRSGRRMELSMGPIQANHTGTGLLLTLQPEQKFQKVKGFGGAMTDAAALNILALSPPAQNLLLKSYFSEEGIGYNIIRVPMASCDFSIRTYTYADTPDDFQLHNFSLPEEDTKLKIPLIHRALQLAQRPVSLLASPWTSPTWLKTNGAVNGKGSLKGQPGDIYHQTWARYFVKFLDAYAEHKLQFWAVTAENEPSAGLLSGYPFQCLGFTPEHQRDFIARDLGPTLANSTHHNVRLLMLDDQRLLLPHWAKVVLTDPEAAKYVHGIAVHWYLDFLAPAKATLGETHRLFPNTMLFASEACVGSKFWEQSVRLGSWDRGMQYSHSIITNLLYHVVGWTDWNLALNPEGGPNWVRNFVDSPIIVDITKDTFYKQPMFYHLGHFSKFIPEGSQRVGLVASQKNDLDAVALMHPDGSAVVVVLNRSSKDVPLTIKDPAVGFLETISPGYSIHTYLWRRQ
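Wild-type enzyme at 0.2 nM final in 50mM citric acid/KH2PO4, 10mM sodium taurocholate, 0.01% tween-20, pH 5.9, with resorufin beta-D-glucopyranoside at 30 uM final. Compounds titrated, 20 min at RT, red fluorescence read; AC50 from titration.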
FLuc inh – firefly luciferase inhibition. P08659. 2.2% of 72,000 active. Potency, µM (titrated, usually from 57.1 µM), for inactives: at the top dose activity change, negative = inhibition, actives largely listed as inhibitors. purified firefly luciferase, luminescence, 8 min; note: potency is the fitted concentration of half-maximal effect; % is set by controls: 0 for no effect and ±100 for the full control effect; nearly all actives have a fitted effect of over 40% in size
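Luminescence read-out after 8 min at room temperature; enzyme reaction used luciferin plus 10 uM ATP (linear range) in imidazole buffer pH 7.2 with KCl, MgCl2, Tween 20 and BSA. Each sample was run as a titration.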
GFP derepression – epigenetic modulators derepressing GFP locus in mouse cells. mouse C127i GFP locus derepression, cytometry, 30 h. Potency, µM (top dose mostly 46.1 µM), for the others: at the top dose GFP derepression (activation). 0.09% of 68,000 active. AID 597; note: % of control where 0% means no effect
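Murine C127i mammary cells carrying a silenced, stably integrated CMV-driven GFP reporter were treated with compound for 30 hours at 37 C. After PBS washes, GFP-positive cells were counted by laser-scanning microplate cytometry.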
* marks the source's active call; other numbers are inactive results; i = inactive; ? = inconclusive; nt = no result shown; ! = a repeat was not active; [ ] = another dose, or the depositor's remark. An excerpt weighted towards active compounds, which were near 3.3% of everything screened. Unless noted, calls come from the whole dose curve; as a rule, active = well fitted curve in the direction sought with a large enough effect; inconclusive = small, poorly fitted or top-dose-only effect, or another doubt; inactive = no such curve, though single readings can be large; an effect the other way counts as inactive or inconclusive.

SMILES	HBB splicing	Ub-GFP proteasome	Bst PK mod	GBA activity	FLuc inh	GFP derepression
O=C(c1cc(-c2cccc(O)c2)on1)N1CCCCC1	-1%	0%	nt	nt	16µM*	10%
Cc1nc2ccccc2c2c1C(=O)N(C)C2=O	0%	-5%	nt	>77	1%	8%
CC[C@H](C)[C@@H]1O[C@]2(CC[C@@H]1C)C[C@H]1C[C@H](CC=C(C)[C@@H](O[C@H]3C[C@H](OC)[C@H](O[C@H]4C[C@H](OC)[C@H](O)[C@H](C)O4)[C@H](C)O3)[C@@H](C)C=CC=C3CO[C@@H]4[C@@H](O)C(C)=C[C@H](C(=O)O1)[C@@]34O)O2	-2%	-5%	nt	nt	-2%	0%
O=C(Nc1ccc(-c2cn3ccccc3n2)cc1)c1cc(Br)ccc1O	2%[9.22 µM]	-2%[9.17 µM]	nt	nt	-2%[11.4 µM]	0%[9.22 µM]
O=C(c1ccc(N2CCOCC2)cc1)c1cccs1	nt	-9%	?	>77	10µM*	0%
O=C(c1ccco1)n1c(=S)nc2ccccn21	1%[57.5 µM]	1%	?	>77	5µM*	4%
NNc1nncc2ccccc12	0%[20.6 µM]	2%[20.5 µM]	nt	nt	4µM*	2%[20.6 µM]
CCN1CCN(c2cc(C)c3cc(NC(=O)Cc4ccc(OC)c(OC)c4)ccc3n2)CC1	0%	-3%	nt	nt	-2%	-3%
Clc1ccccc1-c1nc(-c2ccccc2)n[nH]1	0%[57.5 µM]	2%	i	>77	16µM*	1%
COc1cc(-c2nnc(SCC(=O)c3ccc(C)cc3)o2)cc(OC)c1OC	0%	-4%	>57	i	1%	2%
Cc1n[nH]c(C)c1N1C(=O)c2cccc3c(N4CCCCCC4)ccc(c23)C1=O	16µM*	-8%	nt	nt	-1%	2%
COc1cc(C(=O)N2CCN(C(=O)COc3ccc4ccccc4c3)CC2)cc(OC)c1OC	-1%	6%	nt	nt	7.9µM*	0%
CN1CCc2cc(NC(=O)Nc3cccnc3)ccc21	3%	4%	nt	nt	?	-2%
Cc1ccc(C)c(N2CCN(C(=O)CCCn3c(=S)[nH]c4cc5c(cc4c3=O)OCO5)CC2)c1	1%[0.369 µM]	2%	>57	15*	-2%	3%
N=c1n(CCO)c2ccccc2n1CCOc1ccccc1	0%[57.5 µM]	-6%	>57	6*	3%	-2%
CC1(C)O[C@@H]2O[C@H]([C@H](O)CO/N=C3/[C@H]4O[C@@H]4[C@@H](O)[C@H]4[C@H]3CCn3c(=O)n(-c5ccccc5)c(=O)n34)[C@@H](O)[C@@H]2O1	0%[9.22 µM]	nt	nt	nt	0%[11.4 µM]	nt
CC(O)c1nc2ccccc2n1Cc1nnc(-c2ccc(Cl)cc2)o1 (stereo not given)	0%[57.5 µM]	-2%	2.5*	>77	-9%	4%
Cn1ccc2cc3c(cc21)CCN3C(=O)Nc1cccnc1	0%	12%	nt	nt	25µM*!	0%
CCSc1sccc1C1C(C#N)=C(N)N(c2cccnc2)C2=C1C(=O)CCC2 (stereo not given)	-1%	0%	>57	>77	-2%	0%
Oc1ccc2cccnc2c1	1%[57.5 µM]	-1%	>57	>77	1%	2%
COc1cc(-c2nnc(SCC(=O)c3cc(C)n(CC4CCCO4)c3C)o2)cc(OC)c1OC (stereo not given)	-3%	1%	>57	13*	-8%	2%
O=C(CSc1nc2ccccc2o1)Nc1nc2c(s1)CCCC2	1%	-1%	i	>77	10µM*	1%
Cc1nc2sccn2c1-c1nc(-c2cc3ccccc3o2)cs1	-1%	-4%	?	nt	-14%	-1%
CCC[C@@H]1O[C@@H]2C[C@@H]3[C@@H]4CCC5=CC(=O)C=C[C@@]5(C)[C@H]4[C@H](O)C[C@@]3(C)[C@@]2(C(=O)CO)O1	0%	-5%	nt	nt	-4%	1%
CCCc1c(OCCCOc2ccc(OCC(=O)O)cc2)ccc(CC=O)c1O	nt	-3%	nt	nt	-2%	1%
SMILES	HBB splicing	Ub-GFP proteasome	Bst PK mod	GBA activity	FLuc inh	GFP derepression
Cc1ccc2nc(-c3ccc(N)cc3)sc2c1S(=O)(=O)O	1%	nt	nt	nt	nt	nt
COc1ccc2c(c1)[n+]([O-])c(/C(C)=N/NC(N)=S)c(C)[n+]2[O-]	0%[9.22 µM]	9%[9.17 µM]	nt	nt	-3%[11.4 µM]	0%[9.22 µM]
O=c1c(-c2ccccc2)nc2cnc(N3CCOCC3)nc2n1Cc1ccc(F)cc1	7%	6%	nt	nt	0%[11.4 µM]	8%[9.22 µM]
O=NC1=C(c2c(O)[nH]c3ccccc23)CCCC1	0%[9.22 µM]	0%	nt	nt	2%	0%
CCC(C)NC(=O)CCC(=O)Nc1ccc2nc(N3CCOCC3)cc(C)c2c1 (stereo not given)	0%	6%	>57	6.1*	-17%	-2%
O=C(Nc1ccc(Oc2ccccc2)cc1)C1CCCO1 (stereo not given)	0%[9.22 µM]	16%	nt	nt	-9%	-2%
Cc1ccc(NC(=O)c2ccccc2O)cc1	-2%	-3%	6.3*	>77	5µM*	-1%
Fc1ccccc1OCCSc1nnnn1-c1ccccc1	0%	4%	nt	>77	16µM*	-3%
CCN(CC)S(=O)(=O)c1ccc(NC(=O)Cn2c(=O)oc3ccccc32)cc1	nt	5%	>57	8.5*	6%	1%
NC(=O)C1=CN([C@@H]2O[C@@H](COP(=O)(O)OP(=O)(O)OC[C@@H]3O[C@H](n4cnc5c(N)ncnc54)[C@@H](OP(=O)(O)O)[C@@H]3O)[C@H](O)[C@@H]2O)C=CC1	2%	3%	nt	nt	2%	0%
CC(C)c1ccc(S(=O)(=O)N2CCN(C(=O)c3cccc(F)c3)CC2)cc1	-2%	11%	>57	15*	0%	6%
COC(=O)c1ccc(C(/C=C/[C@@H](C)C(=O)N[C@H](C)CO)NC(=O)OCc2ccccc2)cc1 (stereo not given in full)	0%	nt	nt	nt	nt	nt
C[C@@H]1O[C@H](O[C@@H]2[C@H](C)O[C@H](O[C@@H]3[C@H](C)O[C@H](O[C@H]4CC[C@]5(C)[C@@H](CC[C@@H]6[C@H]5C[C@@H](O)[C@]5(C)[C@@H](C7=CC(=O)OC7)CC[C@]65O)C4)C[C@@H]3O)C[C@@H]2O)C[C@H](O)[C@@H]1O	-1%[20.6 µM]	1%[20.5 µM]	nt	nt	4%[25.5 µM]	0%[20.6 µM]
Cc1cc2nc(-c3cccnc3SCC(=O)NCc3ccco3)[nH]c2cc1C	nt	-6%	3.9*	>77	4µM*	6%
COCC#Cc1ccc(C2NC(C(=O)O)CCC2C)cc1 (stereo not given)	0%[9.22 µM]	nt	nt	nt	nt	nt
Clc1ccc(CSC2=NCCN2)cc1Cl	2%[9.22 µM]	-6%[9.17 µM]	nt	nt	1%[11.4 µM]	2%[9.22 µM]
COc1ccc2cc3cc(C(=O)NCCN4CCN(Cc5ccccc5)CC4)oc3nc2c1	-2%	-13%	?	>77	-1%	-1%
COc1ccc(-c2nnc(SC(C)C(=O)Nc3ccc4c(c3)OCCO4)o2)cc1 (stereo not given)	2%	0%	nt	>77	20µM*	-3%
N#Cc1nc(-c2ccc(OCc3ccccc3)cc2)oc1NCCCn1ccnc1	4%[0.369 µM]	-2%	4.3*	?	1%	3%
COc1ccccc1Nc1nc(N)nc(CN2CCC(Cc3ccccc3)CC2)n1	-1%	-5%	>57	0.93*	2%	-3%
COc1cccc(CNc2ccc(Br)cn2)c1O	nt	nt	i	nt	5µM*	-4%[20.6 µM]
O=C(O)c1cc(-c2ccc(-c3ccc(-c4cc(C(=O)O)c5cc(Cl)ccc5n4)cc3)cc2)nc2ccc(Cl)cc12	2%[9.22 µM]	-14%[9.17 µM]	nt	nt	2%[11.4 µM]	2%[9.22 µM]
COc1ccc(C(=O)N2CCN(C(=O)c3cc(OC)c(OC)c(OC)c3)CC2)cc1	0%[57.5 µM]	-2%	>57	>77	-4%	0%
Nc1nc(N)c2nc(CNc3ccc(C(=O)N[C@H](CCC(=O)O)C(=O)O)cc3)cnc2n1	1%	-4%	nt	nt	0%	2%
O=C(Nc1nccs1)c1ccc(COc2ccc(F)cc2)o1	1%	-5%	>57	>77	-7%	0%
CCc1ccc2oc(-c3cccc(NC(=O)c4cccnc4)c3)nc2c1	nt	0%	4.1*	?	5µM*	-2%
